In assay [1] the target is T1, Mitogen-activated protein kinase kinase kinase 5 (Homo sapiens) (UniProt Q99683).
T1 sequence (whole entry): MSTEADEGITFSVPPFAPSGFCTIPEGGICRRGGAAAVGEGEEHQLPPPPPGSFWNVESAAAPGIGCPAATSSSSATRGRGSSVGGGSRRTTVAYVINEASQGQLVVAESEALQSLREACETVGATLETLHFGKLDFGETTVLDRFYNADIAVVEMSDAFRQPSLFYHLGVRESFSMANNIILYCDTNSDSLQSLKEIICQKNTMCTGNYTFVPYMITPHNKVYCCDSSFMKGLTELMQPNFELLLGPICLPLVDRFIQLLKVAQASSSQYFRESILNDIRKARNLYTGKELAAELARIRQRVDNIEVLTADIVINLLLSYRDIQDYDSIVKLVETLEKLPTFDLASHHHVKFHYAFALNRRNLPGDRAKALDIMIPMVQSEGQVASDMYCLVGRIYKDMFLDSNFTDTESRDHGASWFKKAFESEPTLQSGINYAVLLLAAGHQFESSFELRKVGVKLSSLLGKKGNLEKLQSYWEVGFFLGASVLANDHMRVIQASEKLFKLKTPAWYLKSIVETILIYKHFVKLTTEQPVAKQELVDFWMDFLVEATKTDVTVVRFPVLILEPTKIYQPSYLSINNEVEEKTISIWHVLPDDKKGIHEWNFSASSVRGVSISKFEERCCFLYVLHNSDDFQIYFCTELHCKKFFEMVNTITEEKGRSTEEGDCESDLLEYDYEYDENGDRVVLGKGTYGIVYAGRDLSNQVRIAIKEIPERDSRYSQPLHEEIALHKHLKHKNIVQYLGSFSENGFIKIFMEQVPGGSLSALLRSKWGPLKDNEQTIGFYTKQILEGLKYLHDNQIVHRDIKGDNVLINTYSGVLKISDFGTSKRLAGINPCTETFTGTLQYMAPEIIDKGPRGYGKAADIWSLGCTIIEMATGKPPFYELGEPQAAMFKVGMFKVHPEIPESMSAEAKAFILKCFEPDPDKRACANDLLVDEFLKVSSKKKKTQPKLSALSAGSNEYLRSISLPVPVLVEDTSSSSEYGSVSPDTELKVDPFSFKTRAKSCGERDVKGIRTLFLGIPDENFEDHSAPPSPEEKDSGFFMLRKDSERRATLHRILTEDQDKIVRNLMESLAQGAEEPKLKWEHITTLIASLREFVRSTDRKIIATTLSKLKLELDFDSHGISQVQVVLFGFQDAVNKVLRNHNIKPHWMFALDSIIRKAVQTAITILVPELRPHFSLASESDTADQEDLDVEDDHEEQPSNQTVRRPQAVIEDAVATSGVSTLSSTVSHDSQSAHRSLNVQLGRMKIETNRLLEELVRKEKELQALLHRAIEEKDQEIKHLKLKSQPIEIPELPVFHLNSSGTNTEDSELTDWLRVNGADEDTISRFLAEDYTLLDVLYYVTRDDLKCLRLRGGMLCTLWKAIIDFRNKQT
The conditions noted are these: at 10 µM.

Assay [2] deals with Tyrosine-protein kinase ABL1 (Homo sapiens) (UniProt P00519). The conditions noted are these: at 1 µM.
Assay [3] shares this target. The conditions noted are these: at 10 µM.
The target of assay [4] is Tyrosine-protein kinase ABL2 (Homo sapiens) (UniProt P42684). The conditions noted are these: at 1 µM.
Assay [5] shares this target. The conditions noted are these: at 10 µM.
Assay [6] deals with T2, Aurora kinase A (Homo sapiens) (UniProt O14965).
T2 sequence (whole entry): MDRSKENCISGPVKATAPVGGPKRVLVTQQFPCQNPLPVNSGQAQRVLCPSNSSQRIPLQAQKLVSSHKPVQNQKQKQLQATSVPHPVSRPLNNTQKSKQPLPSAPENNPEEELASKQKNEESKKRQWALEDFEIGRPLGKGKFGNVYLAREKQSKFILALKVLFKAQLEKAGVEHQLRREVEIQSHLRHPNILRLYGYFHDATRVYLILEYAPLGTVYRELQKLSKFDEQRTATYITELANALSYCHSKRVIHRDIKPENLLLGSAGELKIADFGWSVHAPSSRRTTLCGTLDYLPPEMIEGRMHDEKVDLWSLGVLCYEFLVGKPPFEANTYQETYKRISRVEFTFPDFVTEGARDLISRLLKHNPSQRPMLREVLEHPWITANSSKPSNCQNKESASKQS
The conditions noted are these: at 1 µM.

The target in assay [7] is T2, Aurora kinase A (Homo sapiens). The conditions noted are these: at 10 µM.
Assay [8] concerns the target Aurora kinase B (Homo sapiens) (UniProt Q96GD4). The conditions noted are these: at 1 µM.
Assay [9] has the same target. The conditions noted are these: at 10 µM.
Assay [10] addresses T3, Aurora kinase C (Homo sapiens) (UniProt Q9UQB9).
T3 sequence (whole entry): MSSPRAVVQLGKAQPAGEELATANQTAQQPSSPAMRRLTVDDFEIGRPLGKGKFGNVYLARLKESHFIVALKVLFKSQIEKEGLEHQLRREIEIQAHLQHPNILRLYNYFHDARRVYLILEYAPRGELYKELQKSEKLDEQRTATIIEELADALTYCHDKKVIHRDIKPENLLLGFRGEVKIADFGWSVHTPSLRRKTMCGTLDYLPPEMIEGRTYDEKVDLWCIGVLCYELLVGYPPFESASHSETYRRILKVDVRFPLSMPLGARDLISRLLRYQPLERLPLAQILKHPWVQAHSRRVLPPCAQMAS
To be noted: at 1 µM.

For assay [11], the target named is T3, Aurora kinase C (Homo sapiens). The conditions noted are these: at 10 µM.
The target in assay [12] is Tyrosine-protein kinase receptor UFO (Homo sapiens) (UniProt P30530). To be noted: at 1 µM.
For assay [13] the target is unchanged. The conditions noted are these: at 10 µM.
Assay [14] concerns the target Tyrosine-protein kinase BTK (Homo sapiens) (UniProt Q06187). The conditions noted are these: at 1 µM.
Assay [15] shares this target. The conditions noted are these: at 10 µM.
Assay [16] has as its target Tyrosine-protein kinase Blk (Homo sapiens) (UniProt P51451). The conditions noted are these: at 1 µM.
Assay [17] has the same target. The conditions noted are these: at 10 µM.
Assay [18] has as its target T4, Protein kinase C zeta type (Homo sapiens) (UniProt Q05513).
T4 sequence (whole entry): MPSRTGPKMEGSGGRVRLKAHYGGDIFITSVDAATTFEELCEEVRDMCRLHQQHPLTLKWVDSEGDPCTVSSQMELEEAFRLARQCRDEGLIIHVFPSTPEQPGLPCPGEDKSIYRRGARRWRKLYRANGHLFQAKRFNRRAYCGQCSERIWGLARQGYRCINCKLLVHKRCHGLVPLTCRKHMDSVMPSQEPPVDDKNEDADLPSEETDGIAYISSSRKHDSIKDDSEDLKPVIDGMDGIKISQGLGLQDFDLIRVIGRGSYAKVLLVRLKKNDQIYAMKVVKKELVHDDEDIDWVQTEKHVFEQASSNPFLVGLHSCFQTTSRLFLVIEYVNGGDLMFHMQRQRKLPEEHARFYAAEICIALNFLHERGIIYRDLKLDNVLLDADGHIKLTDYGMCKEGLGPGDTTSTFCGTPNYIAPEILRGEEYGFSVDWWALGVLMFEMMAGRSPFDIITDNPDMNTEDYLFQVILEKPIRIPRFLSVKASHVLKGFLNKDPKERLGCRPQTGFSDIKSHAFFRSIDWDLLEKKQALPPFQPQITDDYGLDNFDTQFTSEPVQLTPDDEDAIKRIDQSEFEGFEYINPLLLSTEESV
To be noted: at 1 µM.

Assay [19] concerns the target Protein-tyrosine kinase 6 (Homo sapiens) (UniProt Q13882). The conditions noted are these: at 1 µM.
For assay [20] the target is unchanged. The conditions noted are these: at 10 µM.

Tyrosine-protein kinase ABL2 (Homo sapiens), sequence (P42684 whole entry): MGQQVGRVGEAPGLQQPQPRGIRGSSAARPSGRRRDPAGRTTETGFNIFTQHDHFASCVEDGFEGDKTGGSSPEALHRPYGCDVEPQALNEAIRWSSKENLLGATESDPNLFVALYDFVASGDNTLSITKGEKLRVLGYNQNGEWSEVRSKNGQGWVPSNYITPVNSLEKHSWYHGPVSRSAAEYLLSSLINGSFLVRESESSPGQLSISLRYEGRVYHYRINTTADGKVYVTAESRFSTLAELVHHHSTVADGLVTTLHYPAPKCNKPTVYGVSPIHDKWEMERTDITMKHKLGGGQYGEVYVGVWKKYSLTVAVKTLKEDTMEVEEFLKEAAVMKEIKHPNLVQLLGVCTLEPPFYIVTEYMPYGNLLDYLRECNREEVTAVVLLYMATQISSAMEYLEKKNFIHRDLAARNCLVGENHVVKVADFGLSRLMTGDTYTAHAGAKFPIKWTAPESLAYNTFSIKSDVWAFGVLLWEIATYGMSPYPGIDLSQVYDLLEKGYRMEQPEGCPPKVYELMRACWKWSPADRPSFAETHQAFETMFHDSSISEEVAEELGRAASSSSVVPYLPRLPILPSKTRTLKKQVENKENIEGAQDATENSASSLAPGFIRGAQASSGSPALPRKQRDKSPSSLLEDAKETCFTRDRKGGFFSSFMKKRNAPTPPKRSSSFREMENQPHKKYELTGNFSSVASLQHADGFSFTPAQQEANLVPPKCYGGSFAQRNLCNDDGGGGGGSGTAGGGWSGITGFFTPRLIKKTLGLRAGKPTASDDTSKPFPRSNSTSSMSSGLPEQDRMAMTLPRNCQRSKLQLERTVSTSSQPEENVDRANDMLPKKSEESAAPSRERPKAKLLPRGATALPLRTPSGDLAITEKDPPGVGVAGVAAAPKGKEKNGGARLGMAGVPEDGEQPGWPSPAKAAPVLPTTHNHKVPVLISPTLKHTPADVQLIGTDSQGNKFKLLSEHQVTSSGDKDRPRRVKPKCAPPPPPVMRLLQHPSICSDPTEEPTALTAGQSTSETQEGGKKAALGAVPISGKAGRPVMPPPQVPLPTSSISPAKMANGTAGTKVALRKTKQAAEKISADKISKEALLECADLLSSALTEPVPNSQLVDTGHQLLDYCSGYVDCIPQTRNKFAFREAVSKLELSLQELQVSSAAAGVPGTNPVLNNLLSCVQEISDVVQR
Tyrosine-protein kinase receptor UFO (Homo sapiens), sequence (P30530 whole entry): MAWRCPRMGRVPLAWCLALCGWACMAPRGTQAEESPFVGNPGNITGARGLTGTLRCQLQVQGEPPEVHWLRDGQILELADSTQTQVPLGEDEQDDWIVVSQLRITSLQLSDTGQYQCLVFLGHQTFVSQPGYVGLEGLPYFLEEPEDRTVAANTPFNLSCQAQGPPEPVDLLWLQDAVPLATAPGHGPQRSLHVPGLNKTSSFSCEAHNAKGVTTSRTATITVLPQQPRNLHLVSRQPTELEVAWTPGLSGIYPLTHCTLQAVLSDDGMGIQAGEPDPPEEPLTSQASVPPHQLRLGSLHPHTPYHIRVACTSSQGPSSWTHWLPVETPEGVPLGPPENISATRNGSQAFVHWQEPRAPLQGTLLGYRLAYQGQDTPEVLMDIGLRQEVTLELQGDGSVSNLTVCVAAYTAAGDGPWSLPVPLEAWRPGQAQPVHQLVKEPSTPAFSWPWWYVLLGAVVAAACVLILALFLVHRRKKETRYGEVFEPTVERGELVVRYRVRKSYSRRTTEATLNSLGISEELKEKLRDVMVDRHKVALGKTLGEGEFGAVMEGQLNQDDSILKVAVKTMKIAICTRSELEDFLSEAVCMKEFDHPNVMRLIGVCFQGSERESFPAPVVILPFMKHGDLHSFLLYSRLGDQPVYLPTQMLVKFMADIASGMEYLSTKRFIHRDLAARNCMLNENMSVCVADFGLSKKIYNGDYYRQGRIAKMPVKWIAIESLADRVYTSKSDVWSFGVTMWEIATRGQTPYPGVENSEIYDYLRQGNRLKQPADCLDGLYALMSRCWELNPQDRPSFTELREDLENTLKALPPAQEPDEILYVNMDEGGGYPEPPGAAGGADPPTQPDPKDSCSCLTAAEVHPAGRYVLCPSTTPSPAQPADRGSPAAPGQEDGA
Protein-tyrosine kinase 6 (Homo sapiens), sequence (Q13882 whole entry, looked up): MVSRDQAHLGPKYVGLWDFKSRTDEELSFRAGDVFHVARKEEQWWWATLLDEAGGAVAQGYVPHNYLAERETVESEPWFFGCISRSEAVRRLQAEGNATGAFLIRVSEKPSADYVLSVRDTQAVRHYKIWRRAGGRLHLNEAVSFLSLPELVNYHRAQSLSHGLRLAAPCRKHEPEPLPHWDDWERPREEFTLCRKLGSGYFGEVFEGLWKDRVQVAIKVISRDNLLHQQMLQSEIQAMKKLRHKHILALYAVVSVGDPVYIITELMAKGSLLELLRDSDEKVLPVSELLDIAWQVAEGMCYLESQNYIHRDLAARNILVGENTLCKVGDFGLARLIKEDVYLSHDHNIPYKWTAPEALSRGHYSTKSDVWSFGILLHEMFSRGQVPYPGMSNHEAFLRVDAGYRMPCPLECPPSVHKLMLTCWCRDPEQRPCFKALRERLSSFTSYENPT
Tyrosine-protein kinase Blk (Homo sapiens), sequence (P51451 2-505 limits assumed): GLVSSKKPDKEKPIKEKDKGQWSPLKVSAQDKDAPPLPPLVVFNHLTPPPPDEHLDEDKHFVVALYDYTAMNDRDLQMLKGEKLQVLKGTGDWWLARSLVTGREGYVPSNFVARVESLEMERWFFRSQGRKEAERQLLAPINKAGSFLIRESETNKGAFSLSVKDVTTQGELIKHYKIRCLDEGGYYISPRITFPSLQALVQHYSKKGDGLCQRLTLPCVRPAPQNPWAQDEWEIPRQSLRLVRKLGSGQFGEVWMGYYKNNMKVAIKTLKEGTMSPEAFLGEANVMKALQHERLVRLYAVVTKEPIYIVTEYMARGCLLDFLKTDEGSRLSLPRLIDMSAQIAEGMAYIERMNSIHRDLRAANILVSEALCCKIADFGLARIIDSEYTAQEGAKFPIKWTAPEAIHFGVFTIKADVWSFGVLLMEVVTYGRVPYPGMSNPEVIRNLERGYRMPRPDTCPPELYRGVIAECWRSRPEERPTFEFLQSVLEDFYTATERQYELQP
Tyrosine-protein kinase ABL1 (Homo sapiens), sequence (P00519 whole entry): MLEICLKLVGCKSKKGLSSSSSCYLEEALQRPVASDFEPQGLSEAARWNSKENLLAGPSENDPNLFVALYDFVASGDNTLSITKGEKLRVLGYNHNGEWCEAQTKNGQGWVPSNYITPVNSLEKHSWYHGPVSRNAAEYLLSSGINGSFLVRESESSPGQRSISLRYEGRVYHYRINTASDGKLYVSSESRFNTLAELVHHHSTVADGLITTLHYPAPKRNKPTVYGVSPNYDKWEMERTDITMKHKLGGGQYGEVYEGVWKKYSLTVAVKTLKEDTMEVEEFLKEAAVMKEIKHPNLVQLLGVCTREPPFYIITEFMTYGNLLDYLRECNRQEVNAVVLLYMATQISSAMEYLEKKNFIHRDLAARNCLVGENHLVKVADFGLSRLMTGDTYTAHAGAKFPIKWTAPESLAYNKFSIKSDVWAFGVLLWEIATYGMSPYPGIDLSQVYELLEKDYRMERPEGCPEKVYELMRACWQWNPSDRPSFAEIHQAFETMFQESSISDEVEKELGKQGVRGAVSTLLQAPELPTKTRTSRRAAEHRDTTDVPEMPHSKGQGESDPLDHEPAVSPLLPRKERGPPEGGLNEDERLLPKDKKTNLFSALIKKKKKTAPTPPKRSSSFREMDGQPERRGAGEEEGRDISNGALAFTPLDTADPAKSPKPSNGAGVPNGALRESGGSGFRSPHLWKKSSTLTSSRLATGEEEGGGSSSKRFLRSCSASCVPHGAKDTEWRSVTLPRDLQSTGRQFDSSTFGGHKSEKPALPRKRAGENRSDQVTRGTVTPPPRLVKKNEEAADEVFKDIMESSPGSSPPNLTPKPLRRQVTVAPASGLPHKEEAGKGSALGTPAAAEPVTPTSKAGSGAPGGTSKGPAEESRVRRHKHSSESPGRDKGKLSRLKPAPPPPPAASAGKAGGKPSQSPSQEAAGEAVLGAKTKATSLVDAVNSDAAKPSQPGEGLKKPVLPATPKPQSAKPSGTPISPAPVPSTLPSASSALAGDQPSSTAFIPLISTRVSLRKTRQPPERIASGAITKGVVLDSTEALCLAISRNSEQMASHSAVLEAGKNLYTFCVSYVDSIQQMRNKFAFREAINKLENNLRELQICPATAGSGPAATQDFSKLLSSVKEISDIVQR
Aurora kinase B (Homo sapiens), sequence (Q96GD4 whole entry): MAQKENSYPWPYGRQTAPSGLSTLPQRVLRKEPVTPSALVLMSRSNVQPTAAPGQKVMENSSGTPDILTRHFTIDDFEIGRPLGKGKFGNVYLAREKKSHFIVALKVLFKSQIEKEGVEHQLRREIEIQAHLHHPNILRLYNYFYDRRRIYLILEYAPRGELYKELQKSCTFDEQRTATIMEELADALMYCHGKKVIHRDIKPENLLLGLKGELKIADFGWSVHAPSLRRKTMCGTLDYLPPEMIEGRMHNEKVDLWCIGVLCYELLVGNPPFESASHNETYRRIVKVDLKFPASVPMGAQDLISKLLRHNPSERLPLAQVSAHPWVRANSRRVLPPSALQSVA

On to `Nc1n[nH]c2nc3ccccc3nc12`, for which the residual activity in assay [1] is 75%; in [2], 85%; in [3], 73%; in assay [4], 87%; in assay [5] it was 83%; in assay [6], 91%. The residual activity amounted to 77% in assay [7]; 77% in assay [8]; 26% in assay [9]; 72% in [10]; 30% in assay [11]; 94% in assay [12]. Moreover, the residual activity turned out to be 96% in assay [13]; 88% in [14]; 88% in [15]; 89% in assay [16]; 88% in [17].
With `COc1cc2c(cc1OC)-c1n[nH]c(Nc3cccc(F)c3)c1C2`, the residual activity is 111% (inactive) in [18]; 47% in assay [6]; 22% in assay [7]; 43% in [8]; 6% in assay [9]; 71% in [12]. For the same compound, the residual activity in assay [13] was determined as 50%; in [19], 78%; in [20] it was 25%; in [14] it was 22%; in assay [15] it was 4%; in [16], 14%. Besides, in assay [17], the residual activity came to 2%.
For `COc1cc2nccc(Oc3ccc(NC(=O)Nc4cc(C)on4)c(Cl)c3)c2cc1OC`, the residual activity in assay [18] is 108% (inactive); in assay [4], -2%; in [5], -1%; in [6], 7%; in [7], 7%; in assay [8], 3%. In addition, the residual activity in [9] came out at 1%; in assay [10], 32%; in assay [11] it was 7%; in assay [12], 12%; in assay [13] it was 10%; in assay [19], 2%. Also, the residual activity in [20] is -1%; in assay [14] it was 50%; in assay [15], 10%; in assay [16], 2%; in assay [17] it was 0%.
Turning to `Cn1c2ccccc2c2c3c(c4c5ccccc5n(CCC#N)c4c21)CNC3=O`, the residual activity was 102% (inactive) in assay [18]; 16% in assay [1]; 4% in assay [6]; 19% in assay [7]; 0% in assay [8]; 1% in [9]. Further, the residual activity in [10] turned out to be 47%; in assay [11] it was 35%; in assay [12], 53%; in assay [13], 32%; in [14] it was 10%; in [15] it was 9%.
As to `Nc1ncnc2c1cnn2-c1ccccc1`, the residual activity in assay [1] was found to be 101%; in assay [2], 100%; in assay [3] it was 76%; in assay [7], 95%; in assay [9] it was 68%; in [10], 97%. Also, the residual activity in assay [11] amounted to 53%; in assay [19], 98%; in assay [20], 96%; in [14], 94%; in assay [15], 99%; in assay [17] it was 88%.
`O=C(O)/C=C/c1cc(Br)c(Br)c(Br)c1Br`: the residual activity in [1] was 91%; in [2], 86%; in assay [3] it was 40%; in assay [4], 75%; in [5], 53%; in [6] it was 83%. Further, the residual activity in [7] is 38%; in [8] it was 60%; in assay [9], 16%; in assay [10], 98%; in [11] it was 78%; in assay [12], 91%. The residual activity in assay [13] is 51%; in assay [19] it was 99%; in assay [20], 101%; in assay [14] it was 102%; in assay [15], 91%; in assay [16] it was 99%. Besides, in assay [17], the residual activity turned out to be 81%.

Values taken from ChEMBL document CHEMBL2218924, “A broad activity screen in support of a chemogenomic map for kinase signalling research and drug discovery” (Biochem J, 2013).
